{
  "source": "PubChem BioAssay (Tox21)",
  "note": "Results filed as inconclusive are left out. A call without a number means that no potency is given here. Calls of active or inactive are those of the source. Calls come from the whole dose curve; as a rule, active = well fitted cell-killing curve with a large enough effect in the repeat runs; inconclusive = weak or mixed curves, or effect the other way; inactive = flat fitted curve, though single readings scatter. Potency is the fitted concentration of half-maximal effect.",
  "data": [
    {"test": "qHTS assay to identify small molecule agonists of the constitutive androstane receptor (CAR) signaling pathway - cell viability counter screen (AID 1224836); note: nearly all actives have a fitted effect of over 45% in size", "details": "HepG2-CYP2B6-hCAR viability, CellTiter-Fluor, 23 h, PK11195 added to every well; series mostly up to 92.4 µM", "excerpt": "U.S. Tox21 Program National Center for Advancing Translational Sciences [NCATS] NIH Chemical Genomics Center [NCGC] U.S. Environmental Protection Agency [EPA] National Institutes of Environmental Health Sciences [NIEHS] National Toxicology Program [NTP] U.S. Food and Drug Administration [FDA] Tox21 Assay Overview: The constitutive androstane receptor (CAR) is a nuclear receptor which regulates multiple drug metabolizing enzymes (DMEs) and transporters. Activating CAR will generally increase the transcription and subsequent translation of CYP2B6 and CYP3A4. These two DMEs represent about 50% of the drug metabolizing potential in the body. […] Recently, there have also been studies performed indicating CARs role in energy metabolism and cancer therapy. Therefore, inducing CARs activity could have a potential effect on diabetes and cancer. Identifying environmental toxins and compounds which modulate CAR, through the use of the Tox21 10K compound collection, will be an important step in determining the toxicity and potential therapeutic effects these factors will have on the human body. To differentiate true CAR agonists from cytotoxic substances, the assay is multiplexed with a cell viability assay.\nTox21 Assay Protocol Summary: A double-stable (hCAR and CYP2B6-2.2kb) transfected cell line, derived from human hepatoma (HepG2) cells, was utilized for the duration of the quantitative high-throughput screens. The HepG2-CYP2B6-hCAR cells were dispensed at 2500 cells/4 uL/well in 1536-well white solid bottom plates using a Multidrop Combi. After the assay plates were incubated at 37 C/5% CO2 for 4 hrs, 23 nL of compounds at 15 concentrations (from 5-48 columns) or positive control (from 1 to 4 columns) were transferred to the assay plates using a Pintool station. One uL of PK11195 (final concentration = 0.75 uM) was added, using a Flying Reagent Dispenser, inside each well. After a 23 hr incubation period at 37 C/5% CO2, 1 uL of CellTiter-Fluor reagent was added into each well of the assay plates using a Flying Reagent Dispenser. The fluorescence intensity in the plates was then measured using a ViewLux plate reader.", "values": [
      {"smiles": "COC(=O)C1=C(C)NC(C)=C(C(=O)O[C@@H]2CCCN(Cc3ccccc3)C2)[C@@H]1c1cccc([N+](=O)[O-])c1", "Potency": "inactive"},
      {"smiles": "CC=C(Cl)Cl", "Potency": "inactive"},
      {"smiles": "CCC=CC#N", "Potency": "inactive"},
      {"smiles": "C[C@@H](O)[C@H]1C(=O)N2C(C(=O)O)=C([C@H]3CCCO3)S[C@H]12", "Potency": "inactive"},
      {"smiles": "O=C1Cc2ccccc2N1c1c(Cl)cccc1Cl", "Potency": "inactive"},
      {"smiles": "C=Cc1ccc(S(=O)(=O)O)cc1", "Potency": "inactive"},
      {"smiles": "CC(C)=CCC/C(C)=C/CC/C(C)=C/C(=O)OCC(=O)[C@@]1(O)CC[C@H]2[C@@H]3CCC4=CC(=O)C=C[C@]4(C)[C@H]3[C@@H](O)C[C@@]21C", "Potency": "inactive"},
      {"smiles": "COc1ccccc1NC(=O)c1cc2ccccc2cc1O", "Potency": "inactive"},
      {"smiles": "CN1C(=O)OC(C)(C)C1=O", "Potency": "inactive"},
      {"smiles": "CN1C(C(=O)Nc2ccccn2)=C(O)c2sccc2S1(=O)=O", "Potency": "inactive"},
      {"smiles": "NCCNCCO", "Potency": "inactive"},
      {"smiles": "CC1=C(Br)C(=O)C(Br)=C/C1=C(/c1ccccc1S(=O)(=O)O)c1cc(Br)c(O)c(Br)c1C", "Potency": "18.6 µM (active)"},
      {"smiles": "Cc1cc(O)ccc1O", "Potency": "inactive"},
      {"smiles": "CCn1cc(C(=O)O)c(=O)c2cc(F)c(N3CCNCC3)cc21", "Potency": "inactive"},
      {"smiles": "CCC(C)COC(=O)CC(C)C", "note": "(stereo not given)", "Potency": "inactive"},
      {"smiles": "CN1CC(=O)N2[C@H](c3ccc4c(c3)OCO4)c3[nH]c4ccccc4c3C[C@@H]2C1=O", "Potency": "inactive"},
      {"smiles": "C=C(C)CCCC(C)CCO", "note": "(stereo not given)", "Potency": "inactive"},
      {"smiles": "OCCOCC#CCOCCO", "Potency": "inactive"},
      {"smiles": "Cc1cc(C)cc(N)c1", "Potency": "inactive"},
      {"smiles": "O=C1CCCCCCCCCCOCCCCO1", "Potency": "inactive"},
      {"smiles": "CC(=O)Nc1ccc(C)cc1C", "Potency": "inactive"},
      {"smiles": "CCCCCCCCCCCCCCN(CCO)CCO", "Potency": "61.1 µM (active)"},
      {"smiles": "O=C(O)CCCCCCCCCCCBr", "Potency": "inactive"},
      {"smiles": "Cc1cc(C)c(N)cc1C", "Potency": "inactive"},
      {"smiles": "COc1ccccc1N1CCN(CC(O)COc2cccc3ccccc23)CC1", "note": "(stereo not given)", "Potency": "inactive"},
      {"smiles": "O[C@@H]1CO[C@H]2[C@@H]1OC[C@@H]2O", "Potency": "inactive"},
      {"smiles": "COC(=O)[C@H]1[C@H]2C[C@@H]3c4[nH]c5cc(OC)ccc5c4CCN3C[C@H]2C[C@@H](OC(=O)/C=C/c2ccc(O)c(OC)c2)[C@@H]1OC", "Potency": "inactive"},
      {"smiles": "O=C(CCCN1CC=C(n2c(=O)[nH]c3ccccc32)CC1)c1ccc(F)cc1", "Potency": "inactive"},
      {"smiles": "C=CC(C)(CCC=C(C)C)OC(=O)CC(C)C", "note": "(stereo not given)", "Potency": "inactive"},
      {"smiles": "N#[N+]c1ccc2c(S(=O)(=O)[O-])cccc2c1O", "Potency": "inactive"},
      {"smiles": "Cc1ccco1", "Potency": "inactive"},
      {"smiles": "CCOC(C)=O", "Potency": "inactive"},
      {"smiles": "CO[C@]1(NC(=O)CSC(F)F)C(=O)N2C(C(=O)O)=C(CSc3nnnn3CCO)CO[C@H]21", "Potency": "inactive"},
      {"smiles": "O=c1cc(-c2ccccc2)oc2ccc3ccccc3c12", "Potency": "inactive"},
      {"smiles": "O=C(/C=C/c1ccc(O)c(O)c1)O[C@@H]1C[C@@](OC(=O)/C=C/c2ccc(O)c(O)c2)(C(=O)O)C[C@@H](O)[C@@H]1O", "Potency": "inactive"},
      {"smiles": "C=C1c2cccc(O)c2C(O)=C2C(=O)[C@]3(O)C(O)=C(C(N)=O)C(=O)[C@@H](N(C)C)[C@@H]3[C@@H](O)[C@H]12", "Potency": "inactive"},
      {"smiles": "O=Cc1c2ccccc2c(Cl)c2ccccc12", "Potency": "inactive"},
      {"smiles": "CN1CCCC(n2nc(Cc3ccc(Cl)cc3)c3ccccc3c2=O)CC1", "note": "(stereo not given)", "Potency": "23.7 µM (active)"},
      {"smiles": "CN(C)CCC=C1c2ccccc2C=Cc2ccccc21", "Potency": "inactive"},
      {"smiles": "CCCCCC#CC(=O)OC", "Potency": "inactive"}
    ]}
  ]
}
